Laboratory results published in PubChem BioAssay AID624111 (Johns Hopkins Ion Channel Center, 2012).
Among all 4,000 compounds or so, about 60 (2%) were called active.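 How the source made its calls: active means duplicate-averaged calcium fluorescence ratio at least three times the standard deviation of buffer wells, a nonspecific response in parental cells; inactive means the rest.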 This excerpt belongs to a sample that is enriched for actives.

Assay: calcium flux effects in cells lacking MrgX1 – parental HEK293 cells, Fluo-4 calcium flux, counter-screen for MrgX1 antagonist project, confirmation (AID 624111)
Conditions: parental HEK293, Fluo-4 calcium fluorescence, FDSS; at 10 µM

Row | Compound | fluorescence ratio F(max-min)/F0
1 | Cc1cc2ncn(CCCCOc3ccccc3)c2cc1C | inactive
2 | CN(c1cccc(NC(=O)Nc2ccc(Cl)cc2)c1)S(C)(=O)=O | inactive
3 | CC(=O)N1c2ccc(S(=O)(=O)N3CCCC(C(=O)Nc4cccc(Cl)c4)C3)cc2CC1C (stereo unspecified) | inactive
4 | COc1ccc(-n2c(SCC(=O)NCc3ccco3)nnc2-c2c[nH]c3ccccc23)cc1 | inactive
5 | COc1ccccc1N(CC(=O)N1CCCCC1)S(=O)(=O)c1ccccc1 | inactive
6 | O=C(Cn1c(-c2cncs2)nc2ccccc21)NC1CCCC1 | inactive
7 | Cc1ccc(OC(=O)c2cc3ccccc3o2)cc1 | inactive
8 | CCCc1[nH]nc2c1C(c1ccc(Br)s1)C(C#N)=C(N)O2 (stereo unspecified) | inactive
9 | Cc1ccc(C(C(=O)NC2CCCCC2)N(C(=O)c2csnn2)C2CC2)o1 (stereo unspecified) | inactive
10 | COc1ccc(Nc2nnc(C)c3ccccc23)cc1 | inactive
11 | Cc1ccc2c(c1)c1ncnc(N3CCc4ccccc4C3)c1n2C | inactive
12 | Cc1nccn1CCC1CCCCN1C(=O)CCc1nnc(-c2ccsc2)o1 (stereo unspecified) | inactive
13 | Cc1ccc(Nc2nc(-c3ccc(O)cc3O)cs2)nc1 | inactive
14 | CCOc1ccccc1C1CC(c2ccc(Cl)cc2)Nc2nc(N)nn21 (stereo unspecified) | inactive
15 | Cc1c(C)c2c(OCC(=O)N[C@@H](C(=O)O)c3ccccc3)cc3c(c2oc1=O)CCC(C)(C)O3 | inactive
16 | O=C(CSc1c2c(nc3ccc(Cl)cc13)CCCC2)NCc1ccco1 | inactive
17 | Cc1cc(Br)ccc1NC(=O)c1cnc(N2CCN(c3ccccn3)CC2)c2ccccc12 | inactive
18 | COc1ccccc1Oc1nc(-c2cccnc2)nc2ccccc12 | inactive
19 | Cc1ccc(N/C(N)=N/c2nc(C(F)(F)F)cc(C(F)(F)F)n2)cc1 | inactive

Row | Compound | fluorescence ratio F(max-min)/F0
20 | Cc1cc(Nc2cc(N3CCN(C)CC3)nc(Sc3ccc(NC(=O)C4CC4)cc3)n2)n[nH]1 | inactive
21 | CCC(C)Sc1nc(C)nc2c1c(=O)n(C)c(=O)n2C (stereo unspecified) | inactive
22 | N#CC1=C(N)Oc2c(sc3ccccc23)C1c1ccco1 (stereo unspecified) | 0.504 (active)
23 | O=C(CC(O)(C(F)(F)F)C(F)(F)F)Nc1ccc(Cl)c(Cl)c1 | inactive
24 | Cc1ccnc(NC(=O)C(C)N2C(=O)c3ccccc3C2=O)c1 (stereo unspecified) | inactive
25 | CN(CC(=O)Nc1ccccc1Cl)C(=O)COc1cccc2c1OC(C)(C)C2 | inactive
26 | Nc1ccc(Oc2ccc(Cl)cc2)cc1 | inactive
27 | CCOC(=O)N1CCN(C(=O)COCc2cc(-c3ccc4c(c3)OCO4)on2)CC1 | inactive
28 | COc1ccc(OC)c(C(=O)c2ccc(Cl)cc2)c1 | inactive
29 | Cc1ccc(-n2cnc3ncnc(-c4ccccc4)c32)cc1 | inactive
30 | COc1ccc2c(c1)OC(O)(C(F)(F)C(F)F)CC2=O (stereo unspecified) | inactive
31 | CCCCOC(=O)CNc1nnc(SCC(=O)OCC)[nH]c1=O | inactive
32 | CC(=O)N(C)c1ccc(NC(=O)C(F)(F)F)cc1 | inactive
33 | C=CCSc1nc(Cc2ccc(Cl)cc2)nc2ccccc12 | inactive
34 | COc1ccc(S(=O)(=O)N2CCOCC2)c(C)c1C | inactive
35 | Cc1cccc(-n2c(Cc3cc(=O)[nH]c(=O)[nH]3)nnc2SC(C)C)c1 | inactive
36 | Cc1ccc(-n2[nH]c(C)c(/C=N/N3C(=O)c4cccc5cccc(c45)C3=O)c2=O)cc1 | inactive
37 | COc1ccc(S(=O)(=O)N2CCN(C(=O)NC3CCCCC3)CC2)cc1 | inactive
38 | O=c1cc(CSc2ccccn2)nc(N2CCN(c3ccccc3)CC2)[nH]1 | inactive

Row | Compound | fluorescence ratio F(max-min)/F0
39 | O=C(c1cccs1)C1C(c2ccc(Br)cc2)NC(=S)NC1(O)C(F)(F)F (stereo unspecified) | inactive
40 | COc1ccc(C(=O)NC(=S)NNC(=O)c2c(-c3ccccc3)noc2C)cc1 | inactive
41 | Cc1[nH][nH]c(=O)c1C(c1ccc(-c2ccc(Cl)cc2)o1)c1c(C)[nH][nH]c1=O | inactive
42 | O=C(c1ccc(OC2CCN(C(=O)c3cccnc3)CC2)cc1)N1CCCCCC1 | inactive
43 | COC(=O)c1sccc1NS(=O)(=O)c1ccc(F)cc1F | inactive
44 | CC(C)OCCCNc1ncnc2c1[nH]c1ccc(F)cc12 | inactive
45 | Cc1occc1C(=O)Nc1nnc(-c2ccncc2)s1 | inactive
46 | CCCCC(=O)NNC(=S)NC(=O)C(c1ccccc1)c1ccccc1 | inactive
47 | CC(=O)N(C1=C(Cl)C(=O)c2ccccc2C1=O)c1ccc(C(=O)O)cc1 | inactive
48 | COc1ccc(-c2cc(C(F)(F)F)nc(S(C)(=O)=O)n2)cc1OC | inactive
49 | Cc1nn(C(=O)c2ccoc2C)c(N)c1-c1ccccc1 | inactive
50 | O=C(c1ccc(O)cc1)c1ccc(C(=O)O)c(C(=O)O)c1 | inactive
51 | CC1(C)CC2CC(C)(CN2c2ncnc3ccc(Br)cc23)C1 (stereo unspecified) | inactive
52 | CCc1cc2c(SCC(=O)Nc3ncc(Cl)c(C)c3Cl)ncnc2s1 | inactive
53 | CCOc1cc(-c2conc2N)cc(OCC)c1OCC | inactive
54 | CCOC(=O)c1c(C)[nH]c(=S)c(C#N)c1-c1ccccc1 | inactive
55 | CCSc1nsc(NC(=O)Nc2cccc(C(C)=O)c2)n1 | inactive
56 | O=C1Cc2ccccc2Sc2ccc(Cl)cc21 | inactive
